ChEMBL document CHEMBL1157539, “Thousands of chemical starting points for antimalarial lead identification” (Nature, 2010)

System: Plasmodium falciparum
Experiment: GSK_TCMDC: Inhibition of Plasmodium falciparum 3D7 in whole red blood cells, using parasite LDH activity as an index of growth. Test compounds present at 2uM
Type: functional

SMILES | Inhibition
CCCc1cc(Cc2cnc(N)nc2N)cc(OCCCCCC(=O)O)c1OC.Cl | 95%
O=C(Nc1ccc(OC2CCN(Cc3ccsc3)C2)c(Cl)c1)c1ccco1.O=C(O)C(F)(F)F (stereo unspecified) | 93%
CCOC(=O)c1ccc(NC(=O)c2ccccc2C(=O)O)cc1 | 92%
CC(=NNC(N)=O)C1=C(O)C(c2ccccc2)N(C2CCCCC2)C1=O (stereo unspecified) | 93%
O=C(/C=C/c1ccc(Cl)c(Cl)c1)NCCCCCN1CCCN(C(=O)Nc2ccc(OC(F)F)cc2)CC1 | 99%
COc1cccc2c(NN=Cc3ccccc3F)ccnc12 | 96%
Brc1ccccc1CNc1ccnc(NCCn2ccnc2)n1 | 99%
COC(=O)c1ccc(C2OC3(C(=O)c4ccccc4C3=O)C(OC)=C2Cl)cc1C(C)=O (stereo unspecified) | 99%
O=C1Nc2cccc3c2C1(CCCCN1CCC(c2c(-c4ccc(F)cc4)[nH]c4ccccc24)CC1)CCC3 (stereo unspecified) | 91%
N#CN1CC[C@@H](OC(=O)N[C@@H]2C[C@H]2c2ccccc2)C1 | 84%
Cl.O=C(NC1CCC(CCN2Cc3ccc(Br)cc3C2)CC1)c1cccc(-c2cccnc2)c1 (stereo unspecified) | 99%
Cc1cc(OCCCN2CCCCC2C)ccc1NC(=O)COc1ccc(Cl)cc1C(=O)c1cc(Cl)cc(C#N)c1 (stereo unspecified) | 91%
COc1cccc(NC(=O)Nc2c(-c3cccc(C(F)(F)F)c3)c(C(F)(F)F)nn2C)c1 | 93%
CCOC(=O)N/N=C/[C@H](CCc1ccccc1)NC(=O)[C@H](CC(C)C)NC(=O)c1cc2cccc(OC)c2o1 | 84%
Fc1cccc(COc2ccc(-n3ccc4c(NCCCn5ccnc5)ncnc43)cc2Cl)n1 | 87%
O=C(N[C@H]1CCN(Cc2ccc(OCCCN3CCCCC3)cc2)C1)c1ccc2ccccc2c1 | 97%
COC(=O)c1cccc(CNCc2ccc(-c3cccc(-c4nc5ccccc5[nH]4)c3)cc2)c1.O=C(O)C(F)(F)F | 100%
O=C(C=Cc1ccc(Cl)c(Cl)c1)NCCCCCN1CCCC(CCCNC(=O)c2cccs2)C1 (stereo unspecified) | 89%
O=C(Nc1ccccc1)N(Cc1ccccc1-c1cccc(CNCCc2ccccc2)c1)C1CCN(Cc2ccccc2)CC1.O=C(O)C(F)(F)F | 100%
CC(C)c1ccc2oc(-c3ccc(NC(=O)c4ccc([N+](=O)[O-])o4)cc3)nc2c1 | 100%
CCCCCC(C)C(C)c1cc(O)c2c(c1)OC(C)(C)C=C2c1cc[n+]([O-])cc1 (stereo unspecified) | 91%
COCCNCc1ccc(-c2ccc(CNc3ccc4ncccc4c3)cc2)cc1.O=C(O)C(F)(F)F | 85%
Cc1cc(C)c(C(=O)Nc2n[nH]c3nnc(-c4cccc(F)c4F)cc23)c(C)c1 | 90%
COc1cc(Cc2cnc(N)nc2N)cc(OCC(C)(C)C(=O)O)c1OC | 89%
COC(=O)c1cccc(NC(=O)NCCNc2ccnc(Nc3ccc(F)cc3)n2)c1 | 93%
Cc1nnc2c(NC(=O)NC3CCCC3)cc3cc(-c4ccc(CN5CCN(C)CC5)cc4)ccc3n12 | 99%
